# Source: PubChem (National Center for Advancing Translational Sciences (NCATS))
# D2 ag-1 = Beta-Arrestin HTS for Positive Allosteric Modulators of the Human D2 Dopamine Receptor: Agonists; D(2) dopamine receptor (Homo sapiens), P14416; DiscoveRx PathHunter D2 beta-arrestin, luminescence, 90 min; 100% = 57 uM dopamine signal; activation, % (no concentration beside the values); 360,000 compounds, 0.084% hits; AID 624465, 2012; in the data active means activation above about 40%; inconclusive means between about 15% and that limit
#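 Agonist mode: compounds alone added to overnight-plated D2 PathHunter cells for 90 min at 37 C, with 57 uM final dopamine (EC100) defining full response. Beta-arrestin recruitment detected by chemiluminescent reagent, read after 1 h at ambient temperature.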
# D2 PAM-1 = Beta-Arrestin HTS for Positive Allosteric Modulators of the Human D2 Dopamine Receptor: Potentiators. D(2) dopamine receptor (Homo sapiens), P14416. DiscoveRx D2 beta-arrestin cells, luminescence, 90 min; 100% = 57 uM dopamine signal. potentiation, % (test concentration not listed). 360,000 compounds, 0.23% hits. AID 624464, 2012; in the data active means potentiation above about 50%; inconclusive means mostly about 30% to 49%
#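 PathHunter D2 cells, attached overnight at 37 deg C, received compound in DMSO plus dopamine at EC20 (50 nM final) for 90 min at 37 deg C. Beta-arrestin recruitment was read as luminescence after 1 h with detection reagent at ambient temperature.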
# D2 PAM-2 = HTS Assay for Positive Allosteric Modulators of the Human D2 Dopamine Receptor: Primary Screen for Potentiators | D(2) dopamine receptor (Homo sapiens), P14416 | HEK293 T-REx D2, calcium flux, EC20 dopamine potentiation | potentiation, % at 10 µM | 340,000 compounds, 0.34% hits;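 active means potentiation over 3 SD above the plate norm, cut at about 30% in these data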
#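 Primary screen. Calcium kinetics in induced HEK293 T-REx D2 cells: compound pre-addition 180 s, EC20 dopamine, 180 s more.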
# D2 ag-2 = HTS Assay for Allosteric Agonists of the Human D2 Dopamine Receptor: Primary Screen for Agonists | activation, % at 2 µM | HEK293 T-REx D2 cells, calcium flux agonist mode | D(2) dopamine receptor (Homo sapiens), P14416 | 340,000 compounds, 0.53% hits;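 active means activation over 3 SD above normal in the single-dose calcium agonist read, cut at about 30% in these data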
#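 Tetracycline-induced HEK293 T-REx cells with force-coupled D2 receptor, plated overnight at 30 C, loaded with no-wash calcium dye. After a 10 s baseline, compound was pin-added and calcium flux read kinetically for 180 s; calcium rises flagged agonists.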
# D2 antag = HTS Assay for Allosteric Antagonists of the Human D2 Dopamine Receptor: Primary Screen for Antagonists. HEK293 TREx D2 cells, calcium flux, dopamine EC80. inhibition, % at 10 µM. 340,000 compounds, 2% hits. AID 485344, 2010; in the data active means inhibition above about 30%; inactive means below that, where a call was filed
#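 Measurement of antagonist activity uses fluorescent calcium dye in inducible HEK293 T-REx D2 cells: 10 s baseline, compound addition with 180 s read, EC80 dopamine addition with a further 180 s read.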
# D3 ag = qHTS of D3 Dopamine Receptor Agonist: D3 Dopamine Receptor B-arrestin Agonist Confirmatory Assay; shares compounds with D2 ag-2; DiscoveRx D3 beta-arrestin cells, luminescence, 90 min; Potency, µM (series often up to 76.9 µM), most hits filed as activators; 2,300 compounds, 4% hits; further: nearly all actives have a fitted effect of over 70% in size
# Target sequence (P35462 whole entry, looked up): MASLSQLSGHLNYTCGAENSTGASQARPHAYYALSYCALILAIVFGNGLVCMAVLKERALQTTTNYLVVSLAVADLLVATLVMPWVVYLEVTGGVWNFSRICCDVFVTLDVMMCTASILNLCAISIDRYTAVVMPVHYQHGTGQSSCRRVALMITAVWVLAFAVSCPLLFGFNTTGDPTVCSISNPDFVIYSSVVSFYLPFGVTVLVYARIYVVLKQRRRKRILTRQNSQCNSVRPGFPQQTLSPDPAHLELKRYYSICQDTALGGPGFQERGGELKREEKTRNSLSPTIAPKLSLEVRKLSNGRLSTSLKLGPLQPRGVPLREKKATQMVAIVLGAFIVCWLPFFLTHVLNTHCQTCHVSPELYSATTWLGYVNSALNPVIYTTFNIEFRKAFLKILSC
# D2 ag-3 = qHTS of D3 Dopamine Receptor Agonist: D2 Dopamine Receptor B-arrestin Agonist Counterscreen | 2,300 compounds, 5.9% hits | Potency, µM (doses to about 76.9 µM), most hits filed as activators | DiscoveRx PathHunter D2 beta-arrestin, luminescence, 90 min; response scale: percent relative to full dopamine signal | AID 720507, 2013 | shares compounds with D2 ag-2; further: nearly all actives have a fitted effect of over 70% in size
# Numbers stand for hits; - = inactive; ? = inconclusive; . = no result given; ! = not active in a repeat. Only some compounds are listed: those with a hit (about 2.4% of all), similar ones and a draw of the others. Unless noted, the call rests on the fitted dose curve; in most records, active means well fitted activation curve with a large enough effect; inconclusive means small, poorly fitted or top-dose-only effect; inactive means flat fitted curve, though single readings scatter.
SMILES,D2 ag-1,D2 PAM-1,D2 PAM-2,D2 ag-2,D2 antag,D3 ag,D2 ag-3
Nc1c(Cl)c(Cl)nc(C(=O)OCC(=O)NC2CCCCC2)c1Cl,53,?,-,64,57,-,?
COCCN(C(=O)C1=COCCO1)c1c(N)n(CC(C)C)c(=O)[nH]c1=O,-,-,-,-,-,-,-
COC(=O)c1cc(NC(=O)CCc2c(C)nc3c(c(C)nn3C(C)(C)C)c2C)cc(C(=O)OC)c1,.,.,-,-,.,.,.
COc1ccc(C2=Nc3ccccc3NC(=O)C2N(Cc2ccccc2)C(=O)C2=NNC(=O)CC2)cc1 (stereo not given),-,-,.,.,.,.,.
COc1cc([C@@H]2Nc3c(F)cccc3[C@@H]3C=CC[C@@H]32)cc(Br)c1OC,.,.,-,-,.,.,.
O=C(OCCN1C(=O)c2cccc3c(N4CCOCC4)ccc(c23)C1=O)c1ccc(Cl)cc1,-,-,-,70,-,-,-
C=CCn1c(SCC(=O)c2ccc(O)c(O)c2)nnc1-c1cccc(OC)c1,-,-,-,41,-,-,-
Cc1c(NC(=O)COC(=O)Cc2ccc(Br)cc2)c(=O)n(-c2ccccc2)n1C,-,-,-,-,-,.,.
COc1cccc(-c2c(C(=O)N/N=C(\C)c3cccs3)nnn2-c2nonc2N)c1,-,-,-,37,-,-,-
CN=c1scc(-c2ccc(F)cc2)n1/N=C/c1ccc(O)c(O)c1,103,?,.,32,76,13µM,32µM
Cc1ccc(S(=O)(=O)N2CCC(C(=O)OCC(=O)NCc3cccc(Cl)c3)CC2)cc1C,-,-,.,.,.,.,.
CC(=O)c1cc2cc(O)ccc2o1,-,-,-,-,-,.,.
COc1cccc(CN2CCC(C(=O)N3CCN(c4ccccc4F)CC3)CC2)c1OC,-,-,-,-,-,-,-
Cc1oc2c(c1C(=O)c1ccccc1)C(=O)C(=O)c1ccccc1-2,?,-,-,-,-,.,.
COc1ccc(CN2CCN(c3ccccn3)CC2)cc1OCc1ccccc1,?,-,-,72,87,-,?
S=C(NCc1ccccn1)Nc1ccccc1,-,-,-,-,-,-,-
CCCOC(=O)c1c(-c2ccccc2)c(-c2ccccc2)nn(C)c1=O,.,.,-,-,.,.,.
Cn1c(CCN2CCN(c3ccccn3)CC2)nc2cc(NC(=O)COc3ccc(Cl)cc3)ccc21,-,-,-,-,37.5,-,?
COc1ccccc1CNc1ccc(-c2nc(C(C)C)no2)cc1[N+](=O)[O-],.,.,-,.,.,.,.
CCOc1ccc(CCNC(=O)CSc2nnnn2-c2ccccc2Cl)cc1OCC,.,.,-,-,.,.,.
CC1(C)C2([N+](=O)[O-])CN3CC1([N+](=O)[O-])CN(C2)C3c1ccc(O)c(O)c1 (stereo not given),-,-,-,-,-,-,-
Clc1ccc(N=C2SCC3CCCCN23)cc1 (stereo not given),-,-,-,-,-,.,.
CC(Oc1ccc(F)cc1)C(=O)Nc1cc(S(=O)(=O)N2CCOCC2)ccc1N1CCCC1 (stereo not given),-,-,-,-,-,.,.
CCCCN1CC(c2nc3ccccc3n2CCCCOc2ccccc2C)CC1=O (stereo not given),.,.,-,-,.,.,.
CN=C1NC(C)(C)C2CCC(C)(CC2)S1,-,-,.,.,.,.,.
NC(=S)N/N=C/c1cccc(O)c1O,-,-,-,-,-,.,.
O=C(NCCCN1CCCC1)Nc1ccc(F)cc1,-,-,-,-,-,.,.
Cc1cc(OCc2cc(C(=O)NC3CCC3)no2)cc(C)c1Cl,-,-,-,-,43.0,-,-
